Bioassay records from PubChem BioAssay.
Shown are actives, neighbours in structure and some others; about 2.8% of the full set was active somewhere.
POLH inh = qHTS for Inhibitors of Polymerase Eta; DNA polymerase eta (Homo sapiens), Q9Y253; recombinant Pol eta, fluorescent DNA replication assay; Potency, µM (highest dose often 114 µM), actives largely listed as inhibitors; 1.2% of 390,000 active; AID 588591, 2011
Target sequence (Q9Y253 whole entry, looked up): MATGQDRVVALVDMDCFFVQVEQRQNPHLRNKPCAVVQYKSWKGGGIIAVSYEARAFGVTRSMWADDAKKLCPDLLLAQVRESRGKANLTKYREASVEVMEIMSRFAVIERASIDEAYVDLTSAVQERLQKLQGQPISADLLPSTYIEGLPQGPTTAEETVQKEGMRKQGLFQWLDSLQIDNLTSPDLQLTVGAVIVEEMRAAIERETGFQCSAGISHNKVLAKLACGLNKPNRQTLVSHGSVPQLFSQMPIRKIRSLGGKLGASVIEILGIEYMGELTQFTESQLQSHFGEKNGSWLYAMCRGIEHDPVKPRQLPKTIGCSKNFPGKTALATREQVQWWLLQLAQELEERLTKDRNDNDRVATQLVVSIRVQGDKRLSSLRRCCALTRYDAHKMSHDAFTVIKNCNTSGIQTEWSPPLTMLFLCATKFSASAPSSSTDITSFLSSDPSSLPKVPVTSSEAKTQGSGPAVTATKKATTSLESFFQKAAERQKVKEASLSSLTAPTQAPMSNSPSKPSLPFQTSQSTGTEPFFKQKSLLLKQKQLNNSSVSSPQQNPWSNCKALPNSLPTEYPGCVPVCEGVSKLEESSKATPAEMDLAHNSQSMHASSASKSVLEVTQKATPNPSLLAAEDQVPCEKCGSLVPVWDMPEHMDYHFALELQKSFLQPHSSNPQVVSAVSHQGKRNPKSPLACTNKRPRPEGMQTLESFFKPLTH
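Pol eta at 10 nM preincubated with compounds 15 min at room temperature; reaction started with fluorescent substrate (50 nM final) and read kinetically at 0 and 10 min.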
Pol kappa inh = qHTS for Inhibitors of Polymerase Kappa; purified Pol kappa, fluorescent DNA synthesis assay, 10 min; Potency, µM (series often up to 107 µM), actives largely listed as inhibitors; 0.53% of 400,000 active; AID 588579, 2011
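10 nM Pol kappa preincubated 15 min at room temperature with compounds, then reaction started with substrate at 50 nM final. Fluorescence read kinetically at 0 and 10 min; buffer-only wells served as negative control.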
POLI inh = qHTS for Inhibitors of Polymerase Iota. DNA polymerase iota (Homo sapiens), Q9UNA4. Pol iota fluorescent replication assay, 10 min. Potency, µM (titrated, usually from 115 µM), hits mostly inhibitors. 1% of 390,000 active
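Pol iota at 10 nM preincubated 15 min with compounds at room temperature; reaction started with fluorescent substrate, 50 nM final. Fluorescence read kinetically at 0 and 10 min; buffer-only wells as negative control.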
WRN inhibitor = qHTS for Inhibitors of WRN Helicase; Bifunctional 3'-5' exonuclease/ATP-dependent helicase WRN (Homo sapiens), Q14191; WRN helicase unwinding, fluorescent forked duplex, kinetic; Potency, µM (titrated, usually from 114 µM), usual class: inhibitors; 0.46% of 360,000 active; AID 651768, 2012; also: nearly all actives have a fitted effect of over 55% in size
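WRN at 20 nM final preincubated with compound 15 min at room temperature; reaction started with 100 nM fluorophore/quencher forked duplex oligonucleotide and 2 mM ATP final. Unwinding followed kinetically by red fluorescence (ex 525, em 598 nm).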
PI5P4K alpha inh = qHTS for Inhibitors of phosphatidylinositol 5-phosphate 4-kinase (PI5P4K). Phosphatidylinositol 5-phosphate 4-kinase type-2 alpha (Homo sapiens), P48426. PI5P4Kalpha enzyme, ADP-Glo luminescence, 60 min; stronger effect = lower value. max response, %. 1.2% of 330,000 active. AID 652105, 2013; active = max response of -50% or lower; inconclusive = between -30% and -50%; inactive = -30% or higher; also: value at the top dose of about 77 µM
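ADP-Glo luminescence end-point read after a 60 min room-temperature kinase reaction of PI5P4Kalpha plus substrate, initiated with ATP at 5 microM final. Buffer: 0.038 M HEPES pH 7.4, EGTA, 0.1% CHAPS, 5% DMSO.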
POLB inh = qHTS Assay for Inhibitors of DNA Polymerase Beta; AID 485314, 2010; Pol beta primer extension/strand displacement, fluorescence kinetic; Potency, µM (titrated, usually from 114 µM), most hits filed as inhibitors; 1.3% of 340,000 active; P06746
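Preincubation: enzyme (10 nM) with compound, 15 min, RT. Reaction: substrate added to 50 nM final. Reads: 0 and 10 min. Analysis: normalized, Hill fit.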
Numbers stand for hits; . = inactive; ? = inconclusive; / = no result shown; [ ] = dose if it differs, or a comment. Unless noted, calls follow the shape of the dose curve; as a rule, active = well fitted curve in the direction sought with a large enough effect; inconclusive = small, poorly fitted or top-dose-only effect, or another doubt; inactive = no such curve, though single readings can be large; an effect the other way counts as inactive or inconclusive.

SMILES	POLH inh	Pol kappa inh	POLI inh	WRN inhibitor	PI5P4K alpha inh	POLB inh
CCc1ccccc1NC(=O)CCS(=O)(=O)c1ccc(OC)cc1	?	.	.	.	.	35µM
CCCS(=O)(=O)N1CCCC(C(=O)c2ccccc2OC)C1 (stereo unspecified)	.	.	.	.	.	.
O=C(c1ccco1)N1CCN(/C=C2\Nc3ccccc3C(=O)N2c2ccc(F)cc2)CC1	/	.	.	/	/	/
CC(=O)[C@H]1CC[C@@H]2[C@H]3CC=C4C[C@@H](O)CC[C@]4(C)[C@H]3CC[C@]12C	/	.[12 µM]	/	/	/	/
COc1cccc(/C=N/Nc2ccc(C(=O)O)cc2)c1O	.	.	.	.	.	.
O=C(O)c1c2c(nc3ccc(Cl)cc13)CCC2	?	.	.	.[11.6 µM]	.	16µM
COc1cc(C2NC(=O)C(C#N)=C(S)N2c2ccccc2)ccc1OC(C)C (stereo unspecified)	.	.	28µM	.	.	.
CCn1c(=NC(=O)c2cccc(N3C(=O)CCC3=O)c2)sc2c(C)ccc(OC)c21	.	.	.	.	.	.
O=C1OC2(c3ccccc31)c1ccccc1-c1ccccc12	.	.	.	.	.	/
COc1ccc(-n2ccn(CC(=O)Nc3ccc(C)cc3C)c(=O)c2=O)cc1	.	.	.	/	/	.
Cc1ccc(S(=O)(=O)N2CCN(c3nc(-n4ccnn4)nc4ccccc34)CC2)cc1	/	.	.	/	/	/
O=C(CCCN1C(=O)/C(=C\c2ccccc2)SC1=S)Nc1ccc(O)cc1C(=O)O	.	.	.	.	.	.
NS(=O)(=O)c1ccc(CCNC(=O)COC(=O)Cc2ccc([N+](=O)[O-])cc2)cc1	.	.	.	.	.	/
CCC1CCCCN1C(=O)CSc1nc2ncccc2[nH]1 (stereo unspecified)	.	25.1µM	?	.[11.6 µM]	.	.
Cc1c(N2C(=O)/C(=C\c3ccccc3O)SC2=S)c(=O)n(-c2ccccc2)n1C	.	.	?	.	?	.
C#Cc1ccc([C@@H]2C=C(C(=O)NCc3ccccc3)O[C@H](OCCCCO)C2)cc1	45µM	?	50µM	.	-64	/
Cc1cc(NC(=O)CSCC(=O)OCC(=O)c2cccc(Br)c2)no1	.	.	?	.	-62	/
O=C(COC(=O)c1ccccn1)NC1CCCCC1	.	.	.	.	.	.
Cc1oc2c(c1C(=O)O)C(=O)c1ccccc1C2=O	.	.	?	.	.	.
O=C(O)COc1ccccc1C(Nc1cccnc1)c1cc(Cl)c2cccnc2c1O (stereo unspecified)	79µM	?	?	?	-64	.
O=C(CSc1nc2ccccc2c(=O)[nH]1)N1CCOCC1	.	.	.	.	/	.
CCNc1ccc(Br)cc(C(=O)/C=C/c2c(Cl)cccc2Cl)c1=O	18µM	?	4.5µM	?	.	8.9µM
Cc1cccc(OCC(=O)NCC(=O)N=Nc2c(O)[nH]c3ccc([N+](=O)[O-])cc23)c1	?	.	.	.	?	45µM
CCC(C)C(N)C1=NC(C(=O)N[C@@H](CC(C)C)C(=O)N[C@H](CCC(=O)[O-])C(=O)N[C@H](C(=O)N[C@H]2CCCCNC(=O)[C@H](CC(N)=O)NC(=O)[C@@H](CC(=O)[O-])NC(=O)[C@H](Cc3cnc[nH]3)NC(=O)[C@@H](Cc3ccccc3)NC(=O)[C@H]([C@@H](C)CC)NC(=O)[C@@H](CCCN)NC2=O)[C@@H](C)CC)CS1.[Zn+2] (stereo partly specified)	?	?	0.891µM	.	.	/
CCOc1cccc(CNn2cnnc2)c1OCc1ccccc1Cl	.	.	.	.	.	.
SMILES	POLH inh	Pol kappa inh	POLI inh	WRN inhibitor	PI5P4K alpha inh	POLB inh
Cc1ccc(/C=C2\SC(=S)N(/N=C/c3cc([N+](=O)[O-])ccc3O)C2=O)o1	10µM	20µM	4.47µM	35.5µM	-84.4	8.91µM
CNc1cccccc1=S	?	79µM	10µM	.[11.6 µM]	?	16µM
CN(CC(=O)Nc1cccc(F)c1)C(=O)c1ccc(COc2ccccc2)cc1	.	.	79.4µM	.[11.6 µM]	.	/
Cc1nn(-c2ccccc2Cl)c(Cl)c1/C=N/Nc1cccc(C(=O)O)c1	.	.	.	.	.	.
O=c1[nH]c(/C=C/c2ccccc2Cl)c([N+](=O)[O-])c(=O)[nH]1	28.2µM	.	?	.	-69.2	.
Cc1ccc(C)c(Nc2nn3c(=O)c4ccc(C(=O)NCc5cccs5)cc4nc3s2)c1	?	.	.	/	/	11µM
CCOc1ccc(-n2c(=S)sc3c(=O)[nH]c(SCC(=O)NCc4ccco4)nc32)cc1	56µM	.	?	.	/	35µM
Cc1ccc(NCCC(=O)c2ccc(Cl)cc2)cc1C	.	.	100µM	.	/	.
Cc1cccc(-c2nc3scc(CCNS(=O)(=O)c4ccc(Oc5ccccc5)cc4)n3n2)c1	.	.	.	/	/	.
COC(=O)[C@@]12C[C@@H](CC(=O)NCC3CCCCC3)C(=O)N(Cc3cccc4ccccc34)C1=CCC(C)(C)C2	/	/	/	.	.	/
COc1ccc(C(=O)COC(=O)c2cnc(C)cn2)c(OC)c1	?	.	.	.	-56	/
CCOc1ccc(-c2nonc2NC(=O)c2oc3cc(C)ccc3c2C)cc1	.	.	?	/	/	.
CC[C@H](C)[C@H](NC(=O)[C@@H](NC(=O)CNC(=O)[C@@H](N)CC(C)C)[C@@H](C)O)C(=O)N1CCC[C@H]1C(=O)NCC(=O)O	/	.	/	/	/	/
O=C(N/N=C/C(Br)=C/c1ccccc1)c1ccncc1	.	.	.	.	.	.
C=CCOc1ccc(/C=C(\C#N)C(=O)Nc2ccccn2)cc1	.	.	.	.	.	.
NS(=O)(=O)c1cc(Cl)c(NC(=O)COC(=O)c2ccccn2)c(Cl)c1	79.4µM	.	39.8µM	.	?	/
Cc1nc2c(C(=O)N(C)Cc3ccccc3)c[nH]n2c(=O)c1Cc1ccc(Cl)cc1	.	89µM	50µM	/	/	?
Clc1ccc(N=c2ssnc2Cl)cc1	.	.	?	79.4µM	/	.
COc1ccc(CN2C(=O)N(c3ccc(F)cc3)C(=O)C2CC(=O)Nc2cc(OC)cc(OC)c2)cc1 (stereo unspecified)	.	.	.	/	/	.
Cn1c2ccccc2c(=O)c2ccc(C#CC3(N)CCCCC3)cc21	.	?	?	.	.	35.5µM
COc1cccc(-c2nc(SCC(=O)NC3CCCC3)c(-c3ccccc3)[nH]2)c1	.	.	.	/	/	.
CC1CCC/C(=C\Nc2ccc(O)cc2)C1=O (stereo unspecified)	.	.	8.9µM	.[11.6 µM]	.	.
Cn1c(N)c(C(=O)COC(=O)c2cc(-c3ccco3)nc3ccccc23)c(=O)n(Cc2ccccc2)c1=O	/	/	/	/	/	20µM
CC1=C(C(=O)N(C)C)CC(CC(=O)NC2CCCC2)C(=O)N1Cc1ccccc1 (stereo unspecified)	.	/	/	.	.	/
Cc1ccc(NC(=O)C(=O)NCC(c2cccnc2)N2CCN(Cc3ccccc3)CC2)cc1Cl (stereo unspecified)	.	.	.	/	/	.
